This note sets out measurements from PubChem BioAssay (Tox21).

Inconclusive results are not listed. A call without a number means that no potency is given here. Calls of active or inactive are those of the source. Calls come from the whole dose curve.
Potency is the fitted concentration of half-maximal effect.

Chain of Progesterone receptor (Homo sapiens) (P06401 whole entry, looked up): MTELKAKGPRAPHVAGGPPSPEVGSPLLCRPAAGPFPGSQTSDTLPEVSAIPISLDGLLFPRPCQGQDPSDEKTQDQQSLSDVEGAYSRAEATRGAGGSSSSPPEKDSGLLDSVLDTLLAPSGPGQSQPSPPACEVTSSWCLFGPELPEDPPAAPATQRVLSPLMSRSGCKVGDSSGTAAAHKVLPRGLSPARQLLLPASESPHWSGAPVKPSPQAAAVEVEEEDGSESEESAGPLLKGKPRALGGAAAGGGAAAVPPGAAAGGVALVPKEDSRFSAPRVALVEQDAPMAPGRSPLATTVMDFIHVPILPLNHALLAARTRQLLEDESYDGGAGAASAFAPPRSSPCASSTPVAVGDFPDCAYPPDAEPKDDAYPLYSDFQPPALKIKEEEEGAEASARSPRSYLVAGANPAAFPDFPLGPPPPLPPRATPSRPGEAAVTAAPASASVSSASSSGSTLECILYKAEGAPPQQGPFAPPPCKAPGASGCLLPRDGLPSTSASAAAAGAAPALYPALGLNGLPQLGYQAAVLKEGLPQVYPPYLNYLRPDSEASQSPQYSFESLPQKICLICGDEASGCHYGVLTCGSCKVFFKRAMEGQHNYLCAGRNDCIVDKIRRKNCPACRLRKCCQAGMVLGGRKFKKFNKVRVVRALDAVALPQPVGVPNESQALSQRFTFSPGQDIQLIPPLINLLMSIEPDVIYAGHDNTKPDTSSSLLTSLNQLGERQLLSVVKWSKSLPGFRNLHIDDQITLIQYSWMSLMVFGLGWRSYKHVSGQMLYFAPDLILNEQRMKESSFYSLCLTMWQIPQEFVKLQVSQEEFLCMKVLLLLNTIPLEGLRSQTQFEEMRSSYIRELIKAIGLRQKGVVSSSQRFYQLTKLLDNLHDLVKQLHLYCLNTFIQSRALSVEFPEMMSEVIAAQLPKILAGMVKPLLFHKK

This assay deals with Progesterone receptor (Homo sapiens) (UniProt P06401). Briefly: qHTS assay to identify small molecule agonists of the progesterone receptor (PR) signaling pathway (AID 1346784). Note: nearly all actives have a fitted effect of over 30% in size. The conditions noted are these: PR-UAS-bla HEK293T, beta-lactamase FRET ratio, 16 h; series mostly up to 92.4 µM. The source says:
U.S. Tox21 Program National Center for Advancing Translational Sciences [NCATS] NIH Chemical Genomics Center [NCGC] U.S. Environmental Protection Agency [EPA] National Institutes of Environmental Health Sciences [NIEHS] National Toxicology Program [NTP] U.S. Food and Drug Administration [FDA] […] Endocrine disrupting chemicals (EDCs) and their interactions with steroid hormone receptors like PR causes disruption of normal endocrine function. To identify the compounds that activate PR signaling, a PR-UAS-bla GripTite cell line i.e. PR-UAS-bla HEK 293T (Invitrogen, Carlsbad, CA, USA) containing a beta-lactamase reporter gene under the control of an Upstream Activator Sequence (UAS) was used to screen Tox21 10K compound library.
Tox21 Assay Protocol Summary: PR-UAS-bla HEK 293T cells were dispensed at 3,000 cells/5 uL of assay medium containing 2% charcoal stripped FBS per well into black wall/clear-bottom 1536-well plates using a Multidrop Combi (ThermoFisher Scientific, Waltham, MA) dispenser. After the assay plates were incubated at a 37C and 5% CO2 for 6hr, 23 nL of compounds dissolved in DMSO, positive controls or DMSO only was transferred to the assay plate by a Pintool station (Kalypsys, San Diego, CA). The plates were incubated at 37C and 5% CO2 for 16hr. Then 1 uL of LiveBLAzer B/G FRET substrate was added using a BioRAPTR FRD (Flying Reagent Dispenser, Aurora Discovery, San Diego, CA). After the plates were incubated at room temperature for 2 hours, fluorescence intensity was measured by an Envision plate reader (PerkinElmer, Shelton, CT).
On the technique in general: Quantitative high-throughput screening tests each substance at several concentrations.
Turning to `CCCCCCCCCCCCSC`, the Potency entry is “inactive”. Still for that read-out and setting: the same measure for `COc1cc2c(cc1OC)-c1cc3ccc(OC)c(OC)c3c[n+]1CC2`: “inactive”; for `O=C(O)CCSCCC(=O)O`: “inactive”. In the case of `CC1(C)[C@@H]2CC[C@@]1(C)[C@H](O)C2`, the Potency result is “inactive”. The same measure, in the same setting: next, `CC(C)NNC(=O)c1ccncc1`: “inactive”.

Take `CC1=NN(c2cc(S(=O)(=O)O)ccc2Cl)C(=O)C1N=Nc1ccccc1` (stereo not given): the Potency result is “inactive”. Take `Cc1onc(-c2c(Cl)cccc2Cl)c1C(=O)Cl`: the Potency entry was “inactive”. On the same count and under the same terms, next, `O=CN(CCO)CCO`: “inactive”; `O=C(c1ccccc1O)c1ccccc1O`: “inactive”. On the same count and under the same terms, the same measure for `CN(C)CCCCCCN(C)C`: “inactive”; for `Cc1ccnc(NS(=O)(=O)c2ccc(N)cc2)n1`: “inactive”.

Regarding `C=C[Si](OC(C)=O)(OC(C)=O)OC(C)=O`, the Potency result is “inactive”.

As for `CCCCN(CCC(=O)OCC)C(C)=O`, the Potency entry was “inactive”.

Consider `NC(N)=NCCN1CCCCCCC1`, for which the activation is -1.69% [at 0.349 µM] (inactive). Consider `C[N+]1(C)CCCC(OC(=O)C(O)(c2ccccc2)c2ccccc2)C1` (stereo not given), for which the Potency was 15 µM (active). The same measure, in the same setting: next, `N[C@H](C(=O)O)[C@@H](O)c1ccc(O)c(O)c1`: “inactive”. The same measure, in the same setting: next, `Cc1cccc(C)c1NC(=O)CC12CCCN1CCC2`: “inactive”.

As to `CC(=O)Nc1ccc(OCC(O)CNC(C)C)cc1` (stereo not given), the Potency result was “inactive”. The same measure, in the same setting: next, `CO[C@@]1(NC(=O)C(C(=O)O)c2ccc(O)cc2)C(=O)N2C(C(=O)O)=C(CSc3nnnn3C)CO[C@@H]21` (stereo not given in full): “inactive”. For the compound `CC(C)=CCC/C(C)=C/C#N`, the Potency result is “inactive”.

For the compound `C[C@@H]1CCC[C@H](C)N1`, the Potency entry is “inactive”. On the same count and under the same terms, next, `O=C(O)CNC(=O)c1ccccc1`: “inactive”; `O=C(c1ccccc1)C1(O)CCCCC1`: “inactive”; `CCC(C)(CCCC(C)C)OC(C)=O` (stereo not given): “inactive”. With `CN(C)C(=O)Oc1cccc([N+](C)(C)C)c1`, the Potency entry is “inactive”. With `Cc1ccc(C(=O)Nc2ccc(S(=O)(=O)O)c3cc(S(=O)(=O)O)cc(S(=O)(=O)O)c23)cc1NC(=O)c1cccc(NC(=O)Nc2cccc(C(=O)Nc3cc(C(=O)Nc4ccc(S(=O)(=O)O)c5cc(S(=O)(=O)O)cc(S(=O)(=O)O)c45)ccc3C)c2)c1`, the Potency entry is “inactive”.

Take `CC/C=C\CCOC(C)OCC` (stereo not given): the Potency result is “inactive”. The same measure, in the same setting: next, `CCCCOC(=O)CCC(C)=O`: “inactive”; `C=COCC1CCC(COC=C)CC1` (stereo not given): “inactive”; `O=C1CCCCCCCCCCCCCCO1`: “inactive”. Same read-out and setting: next, `CCCOC(=O)CC`: “inactive”. For the compound `COCCOC[C@H](CC1(C(=O)NC2CCC(C(=O)O)CC2)CCCC1)C(=O)Oc1ccc2c(c1)CCC2` (stereo not given in full), the Potency result was “inactive”. The same measure, in the same setting: next, `CC(C)(C)c1ccc(-c2ccc(C(C)(C)C)cc2)cc1`: “inactive”. The same measure, in the same setting: next, `CC(C#N)(CCC(=O)O)N=NC(C)(C#N)CCC(=O)O` (stereo not given): “inactive”. On the same count and under the same terms, next, `C=CCCCCCCCCC(=O)OCC`: “inactive”; `O=C(O)CCCC[P+](c1ccccc1)(c1ccccc1)c1ccccc1`: “inactive”; `COc1cc(-c2ccc(=O)[nH]n2)ccc1OC(F)F`: “inactive”.

Turning to `CCCCN1C=CN(C)C1`, the Potency was 2.46 µM (active). Still for that read-out and setting: next, `COc1cccc(OC)c1C(=O)N[C@@H]1C(=O)N2[C@@H]1SC(C)(C)[C@@H]2C(=O)O`: “inactive”; `C=CC(=O)OCCCl`: “inactive”.
